Assay outcomes (PubChem BioAssay)
Hits are enriched below; roughly 3.6% of the tested compounds scored in any of these assays.
GDH-TPI inh – inhibits GDH-TPI coupling enzymes, artifact for Mtb FBA screen. GDH-TPI coupled enzyme counterscreen, NADH absorbance. inhibition, % at 4.8 µM. hit rate 1.2% among 360,000; in the data active means inhibition above about 30%;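 further: 0% = DMSO wells and 100% = wells lacking the enzyme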
VHR inh abs – DUSP3 (human) phosphatase inhibition. inhibition, % at 13.3 µM. hit rate 0.52% among 290,000. recombinant VHR phosphatase, pNPP absorbance. P51452; in the data active means inhibition above about 50%
Target sequence (P51452 whole entry, looked up): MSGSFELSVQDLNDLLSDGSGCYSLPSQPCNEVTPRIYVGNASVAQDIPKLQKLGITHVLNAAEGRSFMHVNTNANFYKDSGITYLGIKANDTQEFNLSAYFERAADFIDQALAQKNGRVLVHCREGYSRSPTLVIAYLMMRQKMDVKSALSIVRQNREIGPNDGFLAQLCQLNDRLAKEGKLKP
FBA Mtb inh – inhibits M. tuberculosis FBA enzyme; P9WQA3; purified M. tuberculosis FBA, fluorescence read-out; inhibition, % at 1 µM; hit rate 2.3% among 360,000; AID 588726; in the data active means inhibition above about 27%;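 further: 0% = vehicle and 100% = reference inhibitor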
Target sequence (P9WQA3 whole entry, looked up): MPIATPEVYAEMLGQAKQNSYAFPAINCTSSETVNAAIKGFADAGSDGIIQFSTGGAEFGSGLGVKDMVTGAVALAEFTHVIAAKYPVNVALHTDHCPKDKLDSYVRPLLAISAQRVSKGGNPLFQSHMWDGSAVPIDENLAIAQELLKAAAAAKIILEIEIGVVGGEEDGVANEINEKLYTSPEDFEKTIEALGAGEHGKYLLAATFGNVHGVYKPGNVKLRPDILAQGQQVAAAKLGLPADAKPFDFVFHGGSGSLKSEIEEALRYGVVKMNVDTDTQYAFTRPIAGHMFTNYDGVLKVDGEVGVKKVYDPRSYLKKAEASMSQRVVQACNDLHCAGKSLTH
Mtb betalactam – beta-lactam sensitization of Mtb H37Rv | AID 434955 | inhibition, % at 25 µM | M. tuberculosis H37Rv growth with meropenem, percent inhibition | hit rate 0.27% among 330,000; call rule not given here;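 further: growth measured after seven days incubation then overnight dye step; 0% = bacteria only wells and 100% = bacteria with antibiotic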
Mtb hypoxia inh – Mtb hypoxia fluorescent reporter inhibition; fluorescence inhibition, % (concentration not given with the values); hit rate 0.1% among 300,000; M. tuberculosis hypoxia-regulated fluorescent reporter, fluorescence; AID 1159583; in the data active means fluorescence inhibition mostly above about 23%, no sharp cut-off; inactive means mostly below about 17%
The depositor's hits bear a star; x = not tested or not shown; + = active, no number.

SMILES	GDH-TPI inh	VHR inh abs	FBA Mtb inh	Mtb betalactam	Mtb hypoxia inh
O=C(NN=Cc1ccc2ncccc2c1)c1cc(-c2cccs2)nc2ccccc12	x	x	x	x	4.4
CCN1CC2C3C(=O)N(C)C(=O)C3[C@](C)(C1=O)N2C(=O)c1ccc(C(F)(F)F)cc1 (some centres not stated)	x	x	x	x	14.5
COCCCNC(=O)COc1cc2c(c3oc(=O)c(C)c(C)c13)CCC(C)(C)O2	7.1	17.2	+	-1.1	4.5
CC(=NNC(=O)c1ccccc1)C(=O)O	x	x	x	x	4.9
COc1ccc(/C=C2\SC(=S)N(CCC(=O)Nc3ccc(C(=O)O)cc3)C2=O)cc1OC	5.2	56.9*	3.0	2.0	5.5
Nc1[nH]c(N=NC(=O)c2ccc(F)cc2)c2ccccc12	32.9*	4.5	-1.9	-0.7	4.1
O=S1(=O)CCOCC(Cc2ccccc2)N1Cc1ccccc1Br (configuration not stated)	x	x	x	x	20.3
COc1ccc(-c2c(C)c3ccc(O)cc3oc2=O)cc1OC	8.7	3.9	+	-0.9	-6.0
Nc1nc2nn(-c3ccccc3)nc2c(=O)[nH]1	14.3	3.5	199.2*	3.0	-1.2
O/N=C/c1cccc[n+]1CCCCCC[n+]1ccccc1/C=N/O	23.3	60.0*	1.2	2.1	x
COc1ccc(C2CC3(O)NC(=O)C(C#N)(C3C)C2(C#N)C#N)cc1 (configuration not stated)	-18.6	9.0	-1.5	-8.7	5.0
CC(C)(C)C1C=C(C(=O)Nc2ccccc2)OC(OCCCCO)C1 (configuration not stated)	x	x	x	x	6.1
COCCn1cc(C(=O)N2CCC(C)CC2)c2c3ccccc3n(C)c2c1=O	-3.2	10.7	43.1*	0.3	1.8
COc1ccc(-c2cc(C(=O)O)c3ccccc3n2)c(OC)c1	11.9	-5.6	7.1	-12.6	x
CN(C)c1ccc(NC(=O)c2cc3c(=O)n4ccccc4nc3n2C)cc1	22.8	x	5.4	-4.2	-95.5
COc1ccc(Cl)c(NC(=O)CC(C)=NNC(=O)CCc2ccccc2)c1	x	x	x	x	13.3
CCCC(=O)Nc1ncnc2c1ncn2C1OC2OP(=O)(O)OCC2C1OC(=O)CCC (configuration not stated)	x	x	x	x	-3.2
Cc1cc(=O)oc2c(CN3CC(C)OC(C)C3)c(O)c(Cl)cc12 (configuration not stated)	-2.9	6.0	+	1.6	9.8
CC(=NNC(=O)CCCNc1cccc(C)c1)c1ccncc1	x	x	x	x	15.6
CCOCC(=O)Nc1ccc(-c2cn3cccnc3n2)cc1	26.8	21.3	+	-5.9	-9.2
O=C(O)C1CCC(CNCc2ccccc2Cl)CC1 (configuration not stated)	12.9	51.9*	1.6	-6.2	x
Cc1cc(=O)oc2c(CN3CCOCC3)c(O)ccc12	37.5*	x	x	x	6.0
Cc1nn(C)c(C)c1CCC(=O)N1CCCC(C(=O)c2cccc(OC(C)C)c2)C1 (configuration not stated)	-4.8	51.3*	-1.5	0.9	-2.2
CCN(C(=O)COC(=O)c1cc(-c2ccc(C)o2)nc2ccccc12)C1CCS(=O)(=O)C1 (configuration not stated)	9.8	15.2	3.2	-2.4	16.8
CCOc1ccc2nc(NCCNC(=O)C3CC3)c(C)cc2c1	12.7	0.8	21.5	-11.3	x
SMILES	GDH-TPI inh	VHR inh abs	FBA Mtb inh	Mtb betalactam	Mtb hypoxia inh
COc1ccccc1Oc1c(C)oc2c(CN(C)C)c(O)ccc2c1=O	23.3	10.2	+	-1.9	0.8
CC=C(C)C(=O)OC1c2c(ccc3ccc(=O)oc23)OC1C(C)(C)OC(C)=O (configuration not stated)	x	x	x	x	4.3
COc1ccccc1/C=C/C=Nn1c(-c2n[nH]c3c2CCC3)n[nH]c1=S	x	x	x	x	21.0
Cc1sc2ncnc(N/N=C/c3ccccc3O)c2c1C	34.6*	1.5	0.3	91.3	x
CN1CC2C3C(=O)N(Cc4ccccc4)C(=O)C3[C@](C)(C1=O)N2C(=O)c1ccc(C(C)(C)C)cc1 (some centres not stated)	x	x	x	x	15.1
O=C(CCS(=O)(=O)c1ccc(Br)cc1)N1CCN(c2ccc(Cl)cc2)CC1	-1.2	6.2	1.4	-2.1	4.7
COc1cc(OC)cc(-c2c(-c3ccc(F)cc3)c3cc(-c4ccc(OC)nc4)ccc3n2C)c1	4.5	x	5.3	-10.9	4.3
CCCCCC1CN(CCCC)C(=O)C1CC(=O)NCc1ccc(OC)cc1 (configuration not stated)	x	x	x	x	5.7
C=CCNC(=O)c1c(N)n(-c2ccc3c(c2)OCO3)c2nc3ccccc3nc12	15.0	27.9	0.2	-0.9	16.4
O=C(CSc1nnc(-c2ccccc2Cl)o1)N1CCCCC1	-5.9	2.4	-0.4	98.8	x
COCCCNC(=O)C1CCCN(S(=O)(=O)c2cccc3nsnc23)C1 (configuration not stated)	-0.4	52.7*	-5.7	-10.5	-2.9
COc1ccc([N+](=O)[O-])cc1NC(=O)CC1SC(=Nc2cccc(C)c2C)N(N=Cc2cccc(OC)c2OC)C1=O (configuration not stated)	x	x	x	x	-6.1
O=[N+]([O-])c1cc(/C=N\Nc2nc(-c3ccccc3)cs2)ccc1O	33.8*	18.4	-3.3	36.1	x
CCCCCCC/C=N/Nc1nnc(Cc2ccccc2)c(=O)[nH]1	-4.1	53.0*	0.1	6.0	x
CC=CC=CC(=O)Nc1nccs1	x	x	x	x	5.8
COc1ccccc1N1CCN(C(=O)c2nn(C)c3c2CS(=O)(=O)c2ccccc2-3)CC1	5.1	50.2*	-2.5	-8.8	4.4
Cc1c(CC(=O)O)c(=O)oc2cc(OCc3ccc(Cl)cc3)ccc12	18.0	22.2	126.4*	-3.2	6.2
CC(=O)c1ccc(-c2ccc(C(=O)NCC3CCCO3)o2)cc1 (configuration not stated)	16.8	x	+	-2.1	8.9
Cn1cccc1/C=N/NC(=O)C(O)c1ccccc1 (configuration not stated)	30.6*	-8.8	-2.9	-3.0	x
C/C(=N\NC(=O)c1ccc(F)cc1)c1ccc(N2CCOCC2)cc1	17.9	13.9	1.6	-1.8	x
Cc1nc2c(C)cccc2cc1C(=O)N/N=C/c1ccc(N(C)C)cc1	50.6*	29.6	2.6	-5.9	x
C/C(=N\NC(=O)c1cc(-c2ccccc2C)nc2ccccc12)c1cccnc1	-1.0	30.6	-2.3	8.6	x
CC(CC(=O)Nc1ccc(C)c(Cl)c1)=NNC(=O)c1ccco1	x	x	x	x	17.4
O=C1c2ccccc2NC(c2ccc(-c3cccc(F)c3)o2)N1O (configuration not stated)	11.2	x	12.8	-2.0	11.7
COc1ccc(/C=C(\NC(=O)c2ccccc2)C(=O)N/N=C/c2cccnc2)cc1	39.0*	1.4	-2.5	-2.1	x
Cn1cc(/C=N/NC(=O)c2cccc([N+](=O)[O-])c2)c2ccccc21	36.7*	-12.4	-1.1	3.3	x
CCC(C)Cc1cn(C(CCCCN)C(=O)NCCCCCCCCCCC(=O)N2CCNCC2)nn1 (configuration not stated)	x	x	x	x	16.0
O=C1C=C(c2cc3ccccc3s2)CCC1	34.5*	x	7.6	-2.5	20.2
Cn1cccc1/C=N/NC(=O)c1ccncc1	35.4*	6.1	1.1	98.8	x
